The record followed here is PubChem BioAssay (Tox21).

Records with an inconclusive call do not appear. Active and inactive are the calls of the source. Unless noted, calls follow the shape of the dose curve; as a rule, active = well fitted curve in the direction sought with a large enough effect in the repeat runs; inconclusive = weak or mixed curves; inactive = no such curve, though single readings can be large; an effect the other way counts as inactive or inconclusive.

Assay [1] can be described thus: qHTS assay to identify aromatase inhibitors - cell viability counter screen (AID 743084).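 Also: cells stimulated with testosterone during compound exposure; nearly all actives have a fitted effect of over 55% in size.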
In assay [2] the target is Aryl hydrocarbon receptor (Homo sapiens) (UniProt P35869). Put plainly: qHTS assay to identify small molecule that activate the aryl hydrocarbon receptor (AhR) signaling pathway (AID 743085). Also: nearly all actives have a fitted effect of over 15% in size. Also: potency is read from the fitted curve at half-maximal effect.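 As to activation: HG2L7.5c1 human HepG2 liver cells with stably integrated DRE-driven firefly reporter; series mostly up to about 70 µM.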 The method in brief: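 HepG2 cells stably carrying a 20-DRE firefly luciferase reporter (HG2L7.5c1) treated with compound for 24 hr at 37C. Luciferase read by ONE-Glo luminescence, with CellTiter-Fluor viability read first.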
Aryl hydrocarbon receptor (Homo sapiens), sequence (P35869 whole entry, looked up): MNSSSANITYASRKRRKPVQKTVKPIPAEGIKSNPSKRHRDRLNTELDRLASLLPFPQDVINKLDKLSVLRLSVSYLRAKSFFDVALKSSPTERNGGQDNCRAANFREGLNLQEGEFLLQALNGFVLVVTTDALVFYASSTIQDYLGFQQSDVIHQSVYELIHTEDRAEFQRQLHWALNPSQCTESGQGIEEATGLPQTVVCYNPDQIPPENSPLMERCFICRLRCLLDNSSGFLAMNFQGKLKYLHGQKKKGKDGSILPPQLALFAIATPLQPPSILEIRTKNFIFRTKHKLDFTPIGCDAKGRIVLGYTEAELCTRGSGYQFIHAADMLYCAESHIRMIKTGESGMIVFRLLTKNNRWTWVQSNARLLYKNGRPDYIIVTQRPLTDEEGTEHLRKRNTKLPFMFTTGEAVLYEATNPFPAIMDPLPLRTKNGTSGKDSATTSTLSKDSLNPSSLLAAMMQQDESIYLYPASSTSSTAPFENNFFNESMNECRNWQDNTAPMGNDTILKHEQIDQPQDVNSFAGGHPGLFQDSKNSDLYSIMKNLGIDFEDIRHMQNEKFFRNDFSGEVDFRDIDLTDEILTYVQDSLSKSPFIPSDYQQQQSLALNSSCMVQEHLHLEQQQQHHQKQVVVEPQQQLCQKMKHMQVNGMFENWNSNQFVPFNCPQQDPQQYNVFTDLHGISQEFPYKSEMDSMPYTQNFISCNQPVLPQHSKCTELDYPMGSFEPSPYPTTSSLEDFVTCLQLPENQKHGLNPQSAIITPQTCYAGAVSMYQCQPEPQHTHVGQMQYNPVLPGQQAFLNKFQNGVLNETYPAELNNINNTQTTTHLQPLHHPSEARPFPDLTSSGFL
(In general: In qHTS, concentration-response curves come from the screen itself.)

A short description of assay [3]: qHTS assay to identify small molecule that activate the aryl hydrocarbon receptor (AhR) signaling pathway - cell viability counter screen (AID 743086). Also: series mostly up to about 70 µM; nearly all actives have a fitted effect of over 45% in size. In outline: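 HepG2-AhR-luc (HG2L7.5c1) cells, 4000/well, treated 24 h at 37 C with compound; viability measured as CellTiter-Fluor fluorescence after 30 min in the same wells as the luciferase read.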
Assay [4] has as its target Peroxisome proliferator-activated receptor gamma (Homo sapiens) (UniProt P37231). As to the kind of experiment: qHTS assay to identify small molecule antagonists of the peroxisome proliferator-activated receptor gamma (PPARg) signaling pathway (AID 743191; calls by dose curve; also: series mostly up to about 63 µM; nearly all actives have a fitted effect of over 30% in size). The method in brief: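 GeneBLAzer PPARg UAS-bla HEK293H cells, 5 h post-plating, exposed to compounds 17 h at 37C. LiveBLAzer B/G FRET substrate added for 1 h at room temperature; beta-lactamase reporter read by fluorescence intensity.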

The nature of assay [5]: qHTS assay to identify small molecule antagonists of the peroxisome proliferator-activated receptor gamma (PPARg) signaling pathway - cell viability counter screen (AID 743194). Also: nearly all actives have a fitted effect of over 55% in size. To be noted: Potency: co-treated with 50 nM rosiglitazone. The method in brief:
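Cytotoxicity counter screen in PPARg-bla HEK293H cells, same wells as reporter assay. Compounds plus 50 nM rosiglitazone (final) for 17 h at 37 C, then viability read by CellTiter-Glo luminescence.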

The nature of assay [6]: qHTS assay for small molecule agonists of the antioxidant response element (ARE) signaling pathway (AID 743202; active = well fitted activation curve with a large enough effect in the signal ratio in the repeat runs, not every such curve was filed as active; the % refers to the signal ratio). The method in brief: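 ARE-bla HepG2 cells (beta-lactamase reporter under the antioxidant response element), plated 5 hours, then exposed to compounds 16 hours at 37 C. LiveBLAzer B/G FRET substrate added for 2 hours at room temperature; fluorescence intensity read.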

Assay [7] is described as follows: qHTS assay for small molecule agonists of the antioxidant response element (ARE) signaling pathway - cell viability counter screen (AID 743203; calls by dose curve; also: nearly all actives have a fitted effect of over 55% in size). The method in brief:
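CellSensor ARE-bla HepG2 cells, 2,000 per well, rested 5 hrs at 37C/5% CO2, then exposed to compound in DMSO for 16 hrs; viability read as CellTiter-Glo luminescence after 30 min at room temperature, in the reporter wells.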

Assay [8] in a line: qHTS assay for small molecule activators of the heat shock response signaling pathway - cell viability counter screen (AID 743209). Also: nearly all actives have a fitted effect of over 50% in size. The method in brief:
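CellSensor HSE-bla HeLa cells, plated overnight at 37 C/5% CO2, were exposed to compounds in DMSO for 5 h at 37 C. Viability was then read in the same wells by CellTiter-Glo luminescence after 30 min at room temperature.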

Assay [9] can be described thus: qHTS assay for small molecule activators of the heat shock response signaling pathway (AID 743210; active = well fitted activation curve with a large enough effect in the signal ratio in the repeat runs, with a control signal flat, not every such curve was filed as active; the % refers to the signal ratio; also: series mostly up to about 63 µM). In outline: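 HSE-bla HeLa cells (beta-lactamase reporter under heat shock response elements), plated overnight, then exposed to compounds 5 h at 37 C; LiveBLAzer B/G FRET substrate added, 2.5 h at room temperature, fluorescence intensity read.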
Assay [10] can be described thus: qHTS assay to identify small molecule agonists of the peroxisome proliferator-activated receptor delta (PPARd) signaling pathway - cell viability counter screen (AID 743211). Also: nearly all actives have a fitted effect of over 55% in size. In outline: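 PPARd-bla HEK293H cells (3000/well) were pre-incubated 5 h at 37 C, then exposed to compound for 17 h at 37 C. After 2 h with LiveBLAzer substrate, CellTiter-Glo was added to the same wells; luminescence read after 30 min at room temperature.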

Assay [11] concerns the target Peroxisome proliferator-activated receptor delta (Homo sapiens) (UniProt Q03181). Put plainly: qHTS assay to identify small molecule agonists of the peroxisome proliferator-activated receptor delta (PPARd) signaling pathway (AID 743212; calls by dose curve). The method in brief:
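GeneBLAzer UAS-bla HEK293H cells carrying a PPARδ construct were exposed to compounds at 37 °C. Beta-lactamase activity was read by FRET fluorescence after 2 h at room temperature with LiveBLAzer B/G substrate.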

The target is the same in assay [12]. Put plainly: qHTS assay to identify small molecule antagonists of the peroxisome proliferator-activated receptor delta (PPARd) signaling pathway (AID 743215; active = well fitted inhibition curve with a large enough effect in the signal ratio in the repeat runs, not every such curve was filed as active; the % refers to the signal ratio;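 also: cells stimulated with agonist L165041 at 300 nM final during compound exposure; series mostly up to about 62 µM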). In outline: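 PPARd UAS-bla HEK293H cells were pre-incubated 5 h at 37 C, then given test compounds in DMSO plus agonist L165041 (300 nM final). After 17 h at 37 C, beta-lactamase FRET substrate was added; fluorescence read after 2 h at room temperature.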

The nature of assay [13]: qHTS assay to identify small molecule agonists of the farnesoid-X-receptor (FXR) signaling pathway - cell viability counter screen (AID 743218). Also: nearly all actives have a fitted effect of over 45% in size. In outline: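 FXR-UAS-bla HEK 293T cells, plated 5 h at 37 C, were exposed to compounds for 16 h at 37 C. CellTiter-Glo was then added to the same wells as the bla readout; luminescence read after 30 min at room temperature.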

Assay [14] in a line: qHTS assay to identify small molecule antagonists of the farnesoid-X-receptor (FXR) signaling pathway - cell viability counter screen (AID 743221; active = well fitted cell-killing curve with a large enough effect in the repeat runs, not every such curve was filed as active; also: nearly all actives have a fitted effect of over 50% in size). In outline: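 GeneBLAzer FXR-UAS-bla HEK 293T cells, compound plus chenodeoxycholic acid (50 uM final), 16 h at 37 C. CellTiter-Glo added to the same wells after the beta-lactamase read; luminescence read after 30 min at room temperature as viability.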

Assay [15] deals with Vitamin D3 receptor (Homo sapiens) (UniProt P11473). As to the kind of experiment: qHTS assay to identify small molecule agonists of the vitamin D receptor (VDR) signaling pathway (AID 743222; calls by dose curve). The method in brief:
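VDR-bla cells were plated 4 h at 37C/5% CO2, then exposed to compounds in DMSO for 16 h. After LiveBLAzer B/G FRET substrate addition and 2 h at room temperature, beta-lactamase reporter fluorescence was read.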

Assay [16] is described as follows: qHTS assay to identify small molecule antagonists of the peroxisome proliferator-activated receptor delta (PPARd) signaling pathway - cell viability counter screen (AID 743213). Also: nearly all actives have a fitted effect of over 50% in size. In outline: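 HEK293H cells with the PPARd UAS-bla reporter, co-treated 17 h at 37 C with compounds and L165041 (300 nM final), were lysed with CellTiter-Glo. Luminescence indicated viable cell content.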

Assay [17] concerns the target Bile acid receptor (Homo sapiens) (UniProt Q96RI1). As to the kind of experiment: qHTS assay to identify small molecule antagonists of the farnesoid-X-receptor (FXR) signaling pathway (AID 743217; active = well fitted inhibition curve with a large enough effect in the signal ratio in the repeat runs, not every such curve was filed as active; the % refers to the signal ratio). The method in brief: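 FXR-UAS-bla HEK 293T cells pre-incubated 5 h at 37 °C, then exposed to compounds with chenodeoxycholic acid (50 uM final) for 16 h at 37 °C. Beta-lactamase reporter read by LiveBLAzer B/G FRET substrate fluorescence after 2 h at room temperature.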

Assay [18] concerns the target Vitamin D3 receptor (Homo sapiens) (UniProt P11473). Put plainly: qHTS assay to identify small molecule antagonists of the vitamin D receptor (VDR) signaling pathway (AID 743223; active = well fitted inhibition curve with a large enough effect in the signal ratio in the repeat runs, not every such curve was filed as active; the % refers to the signal ratio). The method in brief:
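VDR-bla cells were treated with compound plus 3 nM final 1alpha,25-dihydroxyvitamin D3 for 16 h at 37C. Beta-lactamase reporter read by B/G FRET substrate fluorescence after 2 h at room temperature. qHTS format.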

Assay [19] deals with Peroxisome proliferator-activated receptor gamma (Homo sapiens) (UniProt P37231). As to the kind of experiment: qHTS assay to identify small molecule agonists of the peroxisome proliferator-activated receptor gamma (PPARg) signaling pathway (AID 743094; active = well fitted activation curve with a large enough effect in the signal ratio in the repeat runs, not every such curve was filed as active; the % refers to the signal ratio). In outline: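 GeneBLAzer PPARg UAS-bla HEK293H cells carrying a stably integrated beta-lactamase reporter were pre-incubated 5 h at 37C, then exposed to compounds in DMSO for 17 h at 37C; LiveBLAzer B/G FRET substrate was added for 1 h at room temperature and fluorescence read.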
Peroxisome proliferator-activated receptor gamma (Homo sapiens), sequence (P37231 whole entry, looked up): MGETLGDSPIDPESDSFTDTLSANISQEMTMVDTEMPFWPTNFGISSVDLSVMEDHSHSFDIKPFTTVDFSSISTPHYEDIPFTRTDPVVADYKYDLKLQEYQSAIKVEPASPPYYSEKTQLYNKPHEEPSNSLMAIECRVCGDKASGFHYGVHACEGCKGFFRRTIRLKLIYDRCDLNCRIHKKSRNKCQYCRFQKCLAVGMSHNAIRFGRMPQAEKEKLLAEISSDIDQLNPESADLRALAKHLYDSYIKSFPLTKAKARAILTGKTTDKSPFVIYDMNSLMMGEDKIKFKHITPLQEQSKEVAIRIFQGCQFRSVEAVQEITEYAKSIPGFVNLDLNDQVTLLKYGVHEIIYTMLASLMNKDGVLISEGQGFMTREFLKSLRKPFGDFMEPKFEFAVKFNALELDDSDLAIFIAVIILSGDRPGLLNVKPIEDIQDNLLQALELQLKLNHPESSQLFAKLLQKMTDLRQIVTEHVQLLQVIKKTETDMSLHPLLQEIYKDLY

Assay [20] addresses Bile acid receptor (Homo sapiens) (UniProt Q96RI1). Put plainly: qHTS assay to identify small molecule agonists of the farnesoid-X-receptor (FXR) signaling pathway (AID 743220; active = well fitted activation curve with a large enough effect in the signal ratio in the repeat runs, not every such curve was filed as active; the % refers to the signal ratio). In outline:
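Beta-lactamase reporter under UAS control in GeneBLAzer FXR HEK 293T cells (5000/well) measured with LiveBLAzer FRET substrate after 2 h at room temperature. Compound exposure lasted 16 h at 37C.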

Bile acid receptor (Homo sapiens), sequence (Q96RI1 whole entry, looked up): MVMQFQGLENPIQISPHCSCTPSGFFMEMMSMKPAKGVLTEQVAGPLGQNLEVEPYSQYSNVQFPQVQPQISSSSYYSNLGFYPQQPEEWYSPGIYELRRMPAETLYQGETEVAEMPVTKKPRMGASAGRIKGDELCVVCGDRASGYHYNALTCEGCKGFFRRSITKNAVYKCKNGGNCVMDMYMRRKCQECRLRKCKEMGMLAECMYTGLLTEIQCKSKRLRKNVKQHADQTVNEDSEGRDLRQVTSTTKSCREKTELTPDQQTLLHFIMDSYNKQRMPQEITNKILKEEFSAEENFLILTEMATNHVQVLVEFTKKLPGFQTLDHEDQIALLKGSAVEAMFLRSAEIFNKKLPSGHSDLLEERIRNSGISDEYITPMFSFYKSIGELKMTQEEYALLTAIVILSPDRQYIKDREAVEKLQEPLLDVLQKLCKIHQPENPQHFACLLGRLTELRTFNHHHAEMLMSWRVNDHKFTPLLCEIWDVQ
Vitamin D3 receptor (Homo sapiens), sequence (P11473 whole entry, looked up): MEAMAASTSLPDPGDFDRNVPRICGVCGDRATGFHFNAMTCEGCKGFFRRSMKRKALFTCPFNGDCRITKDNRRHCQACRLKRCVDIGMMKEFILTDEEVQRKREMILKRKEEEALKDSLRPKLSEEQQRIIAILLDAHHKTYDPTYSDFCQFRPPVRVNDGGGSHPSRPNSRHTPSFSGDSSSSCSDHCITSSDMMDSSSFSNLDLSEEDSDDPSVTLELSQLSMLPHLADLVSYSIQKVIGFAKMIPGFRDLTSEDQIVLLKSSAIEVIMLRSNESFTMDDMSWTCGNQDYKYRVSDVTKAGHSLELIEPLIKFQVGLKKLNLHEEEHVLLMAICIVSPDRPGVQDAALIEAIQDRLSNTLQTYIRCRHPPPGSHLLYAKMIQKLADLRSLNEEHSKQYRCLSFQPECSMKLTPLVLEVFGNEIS
Peroxisome proliferator-activated receptor delta (Homo sapiens), sequence (Q03181 whole entry, looked up): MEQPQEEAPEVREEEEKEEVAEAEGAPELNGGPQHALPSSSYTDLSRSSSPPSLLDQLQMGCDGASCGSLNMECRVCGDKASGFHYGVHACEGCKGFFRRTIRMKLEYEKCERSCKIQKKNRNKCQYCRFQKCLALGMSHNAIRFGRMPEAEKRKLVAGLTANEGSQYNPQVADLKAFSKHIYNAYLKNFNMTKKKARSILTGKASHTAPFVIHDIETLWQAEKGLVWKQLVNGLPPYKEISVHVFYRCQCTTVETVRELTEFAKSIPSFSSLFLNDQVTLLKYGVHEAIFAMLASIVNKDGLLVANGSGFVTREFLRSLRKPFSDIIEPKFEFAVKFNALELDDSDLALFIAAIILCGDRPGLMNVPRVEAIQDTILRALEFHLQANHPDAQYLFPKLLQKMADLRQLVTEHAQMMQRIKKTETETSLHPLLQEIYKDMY

In the case of `[O]=[Cd]`, the Potency entry in assay [1], in [2], in assay [4], in [5], in [6] and in [7] was “inactive” each time. Further, the Potency result in assay [8], in [10] and in [13] was “inactive” throughout. Besides, the compound was called inactive in assay [3], in assay [9], in assay [11], in assay [12], in [14] and in [15].
Turning to `O=C(O)C(Br)CBr` (stereo not drawn), the Potency result in [1], in [2], in assay [5], in assay [7], in assay [8] and in [10] was “inactive” in each case. For the same compound, the Potency result in assay [13] is “inactive”. The outcome in assay [3], in assay [9], in assay [16] and in assay [14] was inactive.
With `CC1(C)COP(Oc2ccccc2)OC1`, the Potency result in assay [1], in [2], in [5], in assay [7], in assay [8] and in [10] was “inactive” throughout. Moreover, the Potency entry in assay [17] and in assay [13] was “inactive” throughout. In addition, the compound was called inactive in assay [3], in assay [9], in assay [11], in [16], in assay [12] and in assay [14]. Moreover, the call in [15] and in [18] was inactive.
For the compound `c1coc(-c2nc3ccccc3[nH]2)c1`, the Potency result in assay [1], in assay [4], in [5], in [7], in [8] and in [13] was “inactive” each time. The Potency in assay [2] was 30.6 µM (active). The compound was classed as inactive in assay [3], in [9], in assay [11], in [16], in assay [12] and in assay [14]. Further, the call in assay [15] and in assay [18] was inactive.
On to `CCN(CC)c1nc(C)cc(OP(=S)(OC)OC)n1`, for which the Potency entry in assay [1], in assay [5], in assay [7], in assay [8] and in [10] was “inactive” throughout. Moreover, the outcome in assay [3], in assay [19], in assay [9], in assay [11], in assay [16] and in assay [12] was inactive. In addition, the compound was classed as inactive in [14] and in assay [15].
For the compound `CCCCOC(=O)c1ccccc1C(=O)O`, the Potency entry in assay [1], in assay [4], in assay [5], in assay [7], in assay [8] and in assay [10] was “inactive” each time. Further, the Potency entry in [17] and in [13] was “inactive” throughout. In addition, the call in [3], in assay [19], in assay [9], in [11], in assay [16] and in [20] was inactive.
Regarding `CCOC(=O)NC(=S)Nc1ccccc1NC(=S)NC(=O)OCC`, the Potency result in assay [1], in [4], in [5], in assay [6], in assay [7] and in assay [8] was “inactive” in each case. Besides, the Potency entry in assay [10] and in [13] was “inactive” in each case. Moreover, the compound was called inactive in assay [3], in [19], in assay [9], in assay [11], in assay [16] and in assay [12]. Besides, the result in assay [14] and in assay [15] was inactive.
For `OC(c1ccc(F)cc1)(c1cncnc1)c1ccccc1Cl` (stereo not drawn), the Potency entry in assay [1], in [5], in assay [7], in assay [8], in assay [10] and in assay [13] was “inactive” each time. Also, the outcome in assay [3], in assay [19], in assay [9], in [11], in [16] and in assay [12] was inactive. Moreover, the result in assay [14] was inactive.
With `CC(C)NCC(O)c1ccc(N)c(C#N)c1` (stereo not drawn), the Potency result in [1], in assay [4], in [5], in [6], in assay [7] and in assay [8] was “inactive” throughout. Moreover, the Potency entry in assay [10] and in assay [17] was “inactive” throughout. Besides, the compound was classed as inactive in assay [3], in assay [19], in assay [9], in assay [11], in assay [16] and in assay [12]. Also, the outcome in assay [14] was inactive.
In the case of `N#CC(CCc1ccc(Cl)cc1)(Cn1cncn1)c1ccccc1` (stereo not drawn), the Potency entry in assay [1], in assay [2], in assay [5], in assay [6], in [7] and in assay [8] was “inactive” each time. In addition, the Potency result in [17] and in assay [13] was “inactive” in each case. For the same compound, the call in [9], in [11], in assay [12], in assay [14], in assay [15] and in [18] was inactive.
As for `C=CC1CC=CCC1` (stereo not drawn), the Potency result in assay [1], in assay [4], in [5], in [6], in [7] and in assay [8] was “inactive” each time. In addition, the Potency result in [10], in assay [17] and in [13] was “inactive” each time. Further, the compound was called inactive in assay [3], in [19], in assay [9], in assay [11], in assay [16] and in [14]. Also, the outcome in assay [15] was inactive.
For the compound `CCCCP(CCCC)CCCC`, the Potency entry in [1], in [2], in assay [5], in [7], in [8] and in [17] was “inactive” throughout. For the same compound, the Potency entry in [13] was “inactive”. The outcome in assay [3], in assay [9], in assay [11], in [16], in assay [12] and in assay [14] was inactive. Besides, the outcome in [15] and in [18] was inactive.
